Data as given in PubChem BioAssay (NCI).
This is part of a sample that, as a whole, favours compounds with a hit. Of some 83,000 tested, about 20% had one in any assay.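 Method: cells in 96-well plates; compound added at one concentration; 48 h incubation; percent growth measured; values under 10 scored active.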 The source made the active and inactive calls.

Legend:
Assay in all cases: NCI-60 one-dose screen, 48 h (100 = growth as untreated, 0 = no growth, -100 = all killed)
Details in all cases: 10 µM unless noted
[1] = test system: NCI-H23 lung
[2] = test system: NCI-H226 lung
[3] = test system: NCI-H322M lung
[4] = test system: HOP-62 NSCLC
[5] = test system: NCI-H460 lung
[6] = test system: HOP-92 NSCLC
[7] = test system: NCI-H522 lung
[8] = test system: A549/ATCC NSCLC
[9] = test system: COLO 205 colon
[10] = test system: 786-0 renal

Measured: growth

C/C=C/C(N)=O
inactive: [1] 96.9% | [2] 93.4% | [3] 93.4% | [4] 109% | [5] 102% | [6] 91.1% | [7] 104% | [8] 106% | [9] 107%

O=C1Nc2ccccc2C12CC(c1ccccc1)=NN2 (stereo not given)
inactive: [1] 70% | [2] 79.3% | [3] 66.3% | [4] 58.6% | [6] 59.2% | [7] 24.6% | [8] 39.3% | [10] 61.7% | [9] 31.4%

CC/C(Cc1ccccc1)=C(\c1ccc(OCCN2CCCC2)cc1)c1ccc(OC(C)=O)cc1
inactive: [1] 80.6% | [2] 93% | [3] 86.5% | [4] 94.5% | [6] 78.8% | [7] 83.2% | [8] 78.4% | [10] 82.3%
active: [9] 7.7%

CN1CCN(Cc2ccc(NC(=O)c3[nH]ncc3Nc3ncnc4[nH]ccc34)cc2)CC1
active: [1] -12.2% | [2] -21.3% | [3] 3.32% | [5] 2.62% | [6] -7.91% | [7] 1.39% | [9] -51%
inactive: [4] 14.1% | [8] 11.4%

CN1CCN(Cc2ccc(NC(=O)c3[nH]ncc3Nc3ncnc4sccc34)cc2)CC1
active: [1] -1.52% | [5] 5.43% | [6] -13.3% | [9] -8.12%
inactive: [2] 10.9% | [3] 21.6% | [4] 22.4% | [7] 14% | [8] 13.5%

O=C1C[C@H](Sc2nc(-c3ccc(F)cc3)cc(C(F)(F)F)n2)[C@H]2CO[C@@H]1O2
inactive: [1] 99.2% | [2] 103% | [3] 108% | [4] 104% | [5] 106% | [6] 105% | [8] 102% | [9] 75.8%
active: [7] -62.1%

COc1cc(/C=N\NC(=O)CN2CCN(c3cc4c(cc3F)c(=O)c(C(=O)N/N=C/c3ccc(O)c(OC)c3)cn4C3CC3)CC2)ccc1O
active: [9] -9.77%
inactive: [1] 53.7% | [2] 70.5% | [3] 31.7% | [4] 73.1% | [6] 70.9% | [7] 18.9% | [8] 66.9% | [10] 92.4%

CNC(=O)c1cc(Oc2ccc3nc(NC(=O)Nc4ccc(CN5CCOCC5)c(C(F)(F)F)c4)sc3c2)ccn1
active: [1] -4.08% | [5] 9.7% | [6] -7.77%
inactive: [2] 17.3% | [3] 49.6% | [4] 44.6% | [7] 22.4% | [8] 20.9% | [9] 21%

CNc1nc(C)c(-c2nc(Nc3cccc(S(N)(=O)=O)c3)ncc2F)s1
active: [1] -18.8% | [2] 7.23% | [3] 3.99% | [4] 3.17% | [7] -11.7% | [8] 3.85% | [10] 2.98% | [9] -66.1%
inactive: [6] 38.2%

CN1CCN(Cc2ccc(NC(=O)c3cncc(C#Cc4cnc(N)c5cccnc45)c3)cc2C(F)(F)F)CC1
inactive: [1] 11.4% | [3] 26.4% | [7] 28.4% | [8] 29% | [10] 32.8%
active: [2] -18.6% | [4] -0.449% | [6] -26.2% | [9] -20.5%

CNC(=O)c1cc(Oc2ccc3nc(NC(=O)Nc4ccc(N5CCC(N(C)C)CC5)cc4)sc3c2)ccn1
inactive: [1] 88.1% | [2] 94.9% | [3] 88.9% | [4] 93.5% | [5] 81.6% | [6] 74.7% | [7] 117% | [8] 79.8% | [9] 80%

O=C(CNC1C2CC3CC(C2)CC1C3)Sc1nnc2sc3ccccc3n12 (stereo not given)
inactive: [1] 95% | [2] 91.3% | [3] 113% | [4] 104% | [5] 97.9% | [6] 46.2% | [7] 96.4% | [8] 108% | [9] 106%

C=C1CCC2C3(C)COC(c4ccc(OC)cc4Br)OC3CCC2(C)C1/C=C/C1=CCOC1=O (stereo not given)
inactive: [1] 52.7% | [2] 63.1% | [3] 97.6% | [4] 97.3% | [6] 84.8% | [7] 63.8% | [8] 58.2% | [10] 77.6% | [9] 118%

Cn1c2ccccc2c2c3[nH]c(=O)[nH]c(=O)c3c3c4ccccc4n(C)c3c21
active: [6] -4.38%
inactive: [1] 43.3% | [2] 52.6% | [3] 51.4% | [4] 38.1% | [5] 20.1% | [7] 20.4% | [8] 24.3% | [9] 53.8%

Clc1cccc(Nc2nc(Nc3cnc4ccccc4c3)c3[nH]cnc3n2)c1
inactive: [1] 84.3% | [2] 72.3% | [3] 89.1% | [4] 59.9% | [7] 61.9% | [8] 74.4% | [10] 109% | [9] 79.8%
active: [6] 7.57%
